Compounds without any hit were thinned out: in the full panel of roughly 83,000, 20% have a hit.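 Cells were grown in 96-well plates and exposed to the test compound at a single concentration for 48 hours; results are reported as percent growth, with values below 10 considered active.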 Calls of active or inactive are those of the source.
Experiments:
Test in all cases: NCI-60 one-dose screen, 48 h (100 = growth as untreated, 0 = no growth, -100 = all killed)
Conditions in all cases: 10 µM unless noted
T-47D breast = tested on: T-47D breast
BT-549 breast = tested on: BT-549 breast
MDA-MB-435 melanoma = tested on: MDA-MB-435 melanoma
SW-620 colon = tested on: SW-620 colon
MCF7 breast = tested on: MCF7 breast
HCT-116 colon = tested on: HCT-116 colon
HCC-2998 colon = tested on: HCC-2998 colon
KM12 colon = tested on: KM12 colon

Measured: growth

C(=C1c2ccccc2-c2ccccc21)c1ccccn1
active: MDA-MB-435 melanoma -7.78%
inactive: T-47D breast 63.8% | BT-549 breast 58.8% | SW-620 colon 32.7% | MCF7 breast 38% | HCT-116 colon 43.5% | HCC-2998 colon 80.6% | KM12 colon 39.6%

Cc1c2oc3c(C)ccc(C(=O)OC(C)C4NC(=O)C(C(C)C)N(C)C(=O)CN(C)C(=O)C5CCCN5C(=O)C(C(C)C)NC4=O)c3nc-2c(C(=O)OC(C)C2NC(=O)C(C(C)C)N(C)C(=O)CN(C)C(=O)C3CCCN3C(=O)C(C(C)C)NC2=O)c(N)c1=O (stereo not drawn)
active: T-47D breast 5.74% | BT-549 breast -38.1% | MDA-MB-435 melanoma -71.1% | SW-620 colon 3.76% | MCF7 breast 5.55% | HCT-116 colon 7.39% | HCC-2998 colon -34.4% | KM12 colon 0.674%

CCCCOP(=O)(OCCCC)C(C(=O)OCC)C(CC(=O)OCC)C(=O)OCC (stereo not drawn)
inactive: T-47D breast 114% | BT-549 breast 114% | MDA-MB-435 melanoma 104% | SW-620 colon 106% | MCF7 breast 93.1% | HCT-116 colon 112% | HCC-2998 colon 109% | KM12 colon 111%

CC[C@@H](c1ccc(O)c(O)c1)[C@@H](CC)c1ccc(O)c(O)c1
active: T-47D breast -8.01% | SW-620 colon 5.74% | HCT-116 colon 9.12%
inactive: BT-549 breast 98% | MDA-MB-435 melanoma 62.9% | MCF7 breast 98.8% | HCC-2998 colon 103% | KM12 colon 102%

COC(=O)c1c(NC(=O)CSc2nnnn2-c2ccc(OC)cc2)sc(C)c1C
inactive: T-47D breast 92.5% | BT-549 breast 99.6% | MDA-MB-435 melanoma 109% | SW-620 colon 96.2% | MCF7 breast 85.8% | HCT-116 colon 92.1% | HCC-2998 colon 87.6% | KM12 colon 98.7%

COc1ccc2nc(N/N=C(\C)c3ccccn3)cc(C)c2c1
active: T-47D breast 0.953% | BT-549 breast -87.8% | MDA-MB-435 melanoma -94.9% | SW-620 colon -68% | MCF7 breast -74.6% | HCT-116 colon -68.7% | HCC-2998 colon -68.3% | KM12 colon -35.7%

NC(=O)NS(=O)(=O)c1ccc(N2N=C(C(F)(F)F)CC2c2cc(C(F)(F)F)cc(C(F)(F)F)c2)cc1 (stereo not drawn)
inactive: T-47D breast 72.4% | BT-549 breast 98% | MDA-MB-435 melanoma 40% | SW-620 colon 82.6% | MCF7 breast 49.7% | HCT-116 colon 55.9% | HCC-2998 colon 88.2% | KM12 colon 71%

FC(F)(F)c1ccc(-c2cnc(-c3nn[nH]n3)nc2NC2CCCCCC2)cc1
inactive: T-47D breast 46.9% [50 µM] | BT-549 breast 50.8% [50 µM] | MDA-MB-435 melanoma 43.1% [50 µM] | SW-620 colon 41.2% [50 µM] | MCF7 breast 50.4% [50 µM] | HCT-116 colon 33.3% [50 µM] | HCC-2998 colon 60.6% [50 µM] | KM12 colon 41.5% [50 µM]

O=C(O)CCC(=O)OC[C@@H](NC(=O)C(Cl)Cl)[C@H](O)c1ccc([N+](=O)[O-])cc1
inactive: T-47D breast 95% | BT-549 breast 89.6% | MDA-MB-435 melanoma 101% | SW-620 colon 108% | MCF7 breast 97.2% | HCT-116 colon 92.3% | HCC-2998 colon 100% | KM12 colon 103%

COc1ccccc1-n1c(-c2ccc(O)cc2C)cn2c3c(=O)[nH]c(=O)n(C)c3nc12
inactive: T-47D breast 77.3% | BT-549 breast 135% | MDA-MB-435 melanoma 101% | SW-620 colon 94.7% | MCF7 breast 91.7% | HCT-116 colon 97% | HCC-2998 colon 104% | KM12 colon 103%

c1cc[n+](Cc2ccnc3ccccc23)cc1
inactive: T-47D breast 106% | BT-549 breast 112% | MDA-MB-435 melanoma 100% | SW-620 colon 50.2% | MCF7 breast 41.1% | HCT-116 colon 21.1% | HCC-2998 colon 105% | KM12 colon 103%

O=C1c2cccc(NCCN=Cc3ccccc3O)c2C(=O)c2c(NCCN=Cc3ccccc3O)cccc21
inactive: T-47D breast 18% | BT-549 breast 49% | MDA-MB-435 melanoma 24.7%
active: SW-620 colon 0.678% | MCF7 breast 3.69% | HCT-116 colon 7.91% | HCC-2998 colon 2.57% | KM12 colon 6.07%

C/C(=C\CCc1ccsc1)CC/C=C(\C)CCCN1CCSCC1
inactive: T-47D breast 70.1% | BT-549 breast 97.1% | MDA-MB-435 melanoma 85.9% | SW-620 colon 92% | MCF7 breast 90.9% | HCT-116 colon 77.7% | HCC-2998 colon 96.4% | KM12 colon 84.3%

CSc1nc(-c2ccc(O)cc2O)c2c(=O)[nH]c(Nc3ccc(S(=O)(=O)Nc4nc(C)cc(C)n4)cc3)nc2n1
inactive: T-47D breast 91.5% | BT-549 breast 87.1% | MDA-MB-435 melanoma 196% | SW-620 colon 108% | MCF7 breast 113% | HCT-116 colon 101% | HCC-2998 colon 93.4% | KM12 colon 102%

CCSc1nc(-c2cccs2)n2nc(-c3ccco3)cc2n1
inactive: T-47D breast 43.1% | BT-549 breast 113% | MDA-MB-435 melanoma 111% | SW-620 colon 102% | MCF7 breast 32.9% | HCT-116 colon 94.8% | HCC-2998 colon 105% | KM12 colon 82.5%

CCOC(=O)C1C(=O)NC(C(=O)OCC)(C(=O)OCC)C1CC (stereo not drawn)
inactive: T-47D breast 109% | BT-549 breast 112% | MDA-MB-435 melanoma 115% | SW-620 colon 115% | MCF7 breast 104% | HCT-116 colon 110% | HCC-2998 colon 108% | KM12 colon 112%

From PubChem BioAssay (NCI)
